Reference: PubChem BioAssay (NCATS)
Records with an inconclusive call do not appear. Unmarked numbers belong to inactive results. Calls of active or inactive are those of the source. The call rests on the fitted dose curve; in most records, active means well fitted cell-killing curve with a large enough effect; inconclusive means small, poorly fitted or top-dose-only effect, or effect the other way; inactive means flat fitted curve, though single readings scatter.

assay: qHTS of pediatric cancer cell lines to identify multiple opportunities for drug repurposing: Confirmatory screen for Rh18 cells (AID 1347125); settings: Rh18 rhabdomyosarcoma cells, viability; series mostly up to 45.9 µM; activity change, negative = cytotoxic: at the top concentration; further: nearly all actives have a fitted effect of over 55% in size
Excerpt: Drug repurposing or repositioning has been offered as a strategy for drug development in oncology programs. This approach has special potential for childhood cancers and other rare or orphan diseases, where the expected return on new drug development has been a disincentive to pharmaceuticals.
In this project we exploit the poly-pharmacology of drugs to discover new indications via phenotypic screening of a panel of 19 well-characterized cell lines derived from solid tumors seen in children and adolescents. The goal is to identify approved drugs with previously unrecognized anticancer properties that has the potential to reveal new mechanisms and biological processes involved in carcinogenesis or drug resistance. We employed a titration-based paradigm (quantitative high-throughput screening or qHTS), where all compounds were tested at multiple concentrations for their effect on cell viability. Concentration-response curves (CRCs) were derived directly from the primary screen, and both potency and efficacy values were used to identify compounds with robust bioactivity profiles. We screened the NIH Chemical Genomics Center (NCGC) Pharmaceutical Collection (NPC) and Mechanism Interrogation Plate (MIPE) small molecule collections of approved and investigational compounds against these cell lines; and measured metabolically active cells after 48 hours of compound treatment as a proxy for cell viability.
Assay Submitter: Nathalia J. Martinez, National Center for Advancing Translational Sciences, National Institutes of Health, Rockville, MD, USA; email: natalia.martinez@nih.gov
[1] Shen, M et al. Quantitative high-throughput phenotypic screening of pediatric cancer cell lines identifies multiple opportunities for drug repurposing. Oncotarget 2017 Dec 19;9(4):4758-4772. PMID 29435139.
The cells were obtained from University of North Carolina (UNC), Pediatric Preclinical Testing Program (PPT), and Coriell Institute (CI).
qHTS cell viability assay:
Cells were assayed in growth media at a density of 500-1,000 cells/well. Five microliters of cells were dispensed into 1,536-well, white, solid-bottom, TC-treated plates (Greiner Bio One) using a multidrop dispenser and incubated at 37 degrees C, 5% CO2, under a humidified atmosphere for 5 hours. Twenty-three nanoliters of compounds and controls (neutral control DMSO or positive control bortezomib at final concentration of 2.3 µM) were subsequently transferred by Kalypsys pintool. For primary screens, the MIPE collection was tested at 11-point dilutions (final concentrations range from 0.78 nM to 46 µM) and the NPC collection at 8-point dilutions (final concentrations range from 0.59 nM to 46 µM). Compounds tested in follow-up screens were assayed at 11-point dilutions. Cells were incubated for 48 hours, followed by addition of 3 µL of CellTiter-Glo (Promega). After a 15 min incubation at room temperature, samples were analyzed for luminescence intensity using a ViewLux High-throughput CCD imager equipped with clear filters.
On the % scale 0 is the no-effect control and ±100 the full control effect; potency means the concentration at half of the fitted maximal effect.

Question: Which “activity change, negative = cytotoxic” value does the source give for COc1ccc2c(C(=O)c3ccc(Cl)cc3)c(C)n(CC(=O)O)c2c1 here?
Answer: 2.6%

Question: For CN(C)C(=S)SSC(=S)N(C)C, which Potency is on record?
Answer: 0.585 µM (active)

Question: For ClC1=C(Cl)C2(Cl)C(CBr)CC1(Cl)C2(Cl)Cl (configuration not stated), which “activity change, negative = cytotoxic” value is on record?
Answer: -7.07%

Question: Which Potency does the source give for Cc1ccc([N+](=O)[O-])[c]2c1[O][Hg]2 here?
Answer: 5.22 µM (active)

Question: Which Potency does the source give for CC[n+]1c(-c2ccccc2)c2cc(N)ccc2c2ccc(N)cc21 here?
Answer: 4.14 µM (active)

Question: Which Potency does the source give for C[C@@H]1O[C@@H](O[C@@H]2C=C3CC[C@@H]4[C@H](CC[C@]5(C)[C@@H](c6ccc(=O)oc6)CC[C@]45O)[C@@]3(C)CC2)[C@H](O)[C@H](O)[C@H]1O here?
Answer: 6.57 µM (active)

Question: For CCCCCCCCC(=O)NCc1ccc(O)c(OC)c1, which “activity change, negative = cytotoxic” value is on record?
Answer: -2.01%

Question: With COC(=O)C1=CCCN(C)C1 as the molecule, how does the “activity change, negative = cytotoxic” value read?
Answer: 14.4%

Question: Which Potency does the source give for CCCCCCCCCCCC[N+](C)(C)CCOc1ccccc1 here?
Answer: 20.8 µM (active)

Question: Which “activity change, negative = cytotoxic” value does the source give for CCc1ccc(C2CCNCC2)cc1 here?
Answer: -24.9%

Question: For CC1Sc2c(C(=O)O)c(=O)c3cc(F)c(N4CCNCC4)cc3n21 (configuration not stated), which “activity change, negative = cytotoxic” value is on record?
Answer: 13.3%

Question: With CN1[C@@H]2CC[C@H]1CC(OC(=O)c1cc(Cl)cc(Cl)c1)C2 (some centres not stated) as the molecule, how does the “activity change, negative = cytotoxic” value read?
Answer: -15.7%
